High-throughput results from PubChem BioAssay.
The list is not random: actives were taken first. Their share in the collection is about 1.9%.
PME-1 inh: PME-1 inhibitors via competitive probe labeling, primary screen, biochemical, fluorescence polarization, FP-Rh probe, HTS; 320,000 tested, 0.53% active; inhibition, % at 5.9 µM; AID 2130, 2009; recombinant PME-1; Protein phosphatase methylesterase 1 (Homo sapiens), Q9Y570;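 active = inhibition above the campaign mean of all compounds plus 3 SD, cut at about 26% in these data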;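 note: competitive labeling of PME-1 active site by serine hydrolase directed probe; inhibitors block probe labeling so polarization falls and inhibition rises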
LYPLA2 inh: LYPLA2 inhibitors, primary screen, counter-screen for PME1 inhibitor project, biochemical, fluorescence polarization, FP-Rh probe ABPP; recombinant LYPLA2; AID 2177, 2009; 320,000 tested, 0.38% active; Acyl-protein thioesterase 2 (Homo sapiens), O95372; inhibition, % at 5.9 µM;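 active = inhibition above the screen-wide mean plus 3 SD, limit set per campaign, cut at about 26% in these data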
LYPLA1 counter: LYPLA1 inhibitors, primary screen, counter-screen for PME1 inhibitor project, biochemical, fluorescence polarization, FP-Rh probe ABPP; recombinant LYPLA1; inhibition, % at 5.9 µM; 320,000 tested, 0.16% active;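 active = inhibition above the mean of all tested compounds plus 3 SD, set per campaign, cut at about 14% in these data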;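 note: inhibitors block serine hydrolase probe labeling of LYPLA1 so polarization falls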
Target sequence (O75608 whole entry, looked up): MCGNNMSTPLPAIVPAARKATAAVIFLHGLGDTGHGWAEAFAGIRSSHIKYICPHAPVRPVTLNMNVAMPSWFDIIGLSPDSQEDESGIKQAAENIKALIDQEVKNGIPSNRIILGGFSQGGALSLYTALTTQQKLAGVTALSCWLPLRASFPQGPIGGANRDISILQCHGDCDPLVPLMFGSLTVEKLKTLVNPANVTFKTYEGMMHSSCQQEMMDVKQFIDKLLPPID
GSTO1 counter: inhibitors of recombinant GSTO1, primary screen, counter-screen for RBBP9 inhibitor project, biochemical, fluorescence polarization; Glutathione S-transferase omega-1 (Homo sapiens), P78417; activity-based probe fluorescence polarization; inhibition, % at 5.96 µM; 300,000 tested, 1.1% active;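 active = inhibition above the campaign mean inhibition plus 3 SD, cut at about 35% in these data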
Target sequence (P78417 whole entry, looked up): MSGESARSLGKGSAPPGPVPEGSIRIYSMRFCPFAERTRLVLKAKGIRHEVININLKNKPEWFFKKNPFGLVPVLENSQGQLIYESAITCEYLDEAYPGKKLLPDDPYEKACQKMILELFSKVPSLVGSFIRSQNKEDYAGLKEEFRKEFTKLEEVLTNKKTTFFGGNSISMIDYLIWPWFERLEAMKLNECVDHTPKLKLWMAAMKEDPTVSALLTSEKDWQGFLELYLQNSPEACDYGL
Fam108B inh: mouse Fam108B serine hydrolase inhibitors, primary screen, counter-screen for RBBP9 inhibitor project, biochemical, fluorescence polarization; AID 1947, 2009; inhibition, % at 9.51 µM; recombinant Fam108B, FP-Rh probe fluorescence polarization; 300,000 tested, 0.33% active;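 active = inhibition above the screen mean inhibition plus 3 SD, computed separately per campaign, cut at about 18% in these data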;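 note: inhibitors lower polarization as less probe binds the enzyme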
PREPL inhibitor: PREPL enzyme inhibitors, primary screen, biochemical, fluorescence polarization | Prolyl endopeptidase-like (Homo sapiens), Q4J6C6 | recombinant PREPL, fluorescence polarization activity-based probe | inhibition, % at 5.96 µM | 320,000 tested, 0.68% active
PREPL confirm: human PREPL enzyme inhibitors, confirmation, biochemical, fluorescence polarization; shares compounds with PREPL inhibitor; recombinant PREPL, fluorescence polarization activity probe; inhibition, % at 5.96 µM; 2,000 tested, 67% active; AID 2803, 2010
Of the large screens only hits and unclear results are named; the others gave an inactive call (follow-up assays come after a bar, where shown). Cut-off read from the data, not from the text of the source, unless noted: active = inhibition above about 43%; inactive = the rest.

O=C(Nc1nccs1)c1ncc(Cl)c(Cl)c1Cl	none
CC(=O)N1c2ccc(S(=O)(=O)NC(CC(=O)O)c3ccc(Br)cc3)cc2CC1C (stereo not given)	none
O=C1CCC(C(=O)N2CCN(c3ccccc3)CC2)CN1CC1CCCCC1 (stereo not given)	none
CC(C)(C)NC(=S)Nc1ccc(Nc2ccccc2)cc1	PREPL inhibitor 59.1 | PREPL confirm inactive
COc1cccc(C2CC(c3ccc(F)cc3)Nc3nc(N)nn32)c1 (stereo not given)	PREPL inhibitor 43.5 | PREPL confirm 45.7
Cc1ccnc2nc(C(=O)OCC(=O)NC3CCCC(C)C3C)nn12 (stereo not given)	none (no result: GSTO1 counter, Fam108B inh)
CC1CCC(C(C)C)C(OC(=O)Cn2c(-c3ccc(Cl)cc3)[n+](C)c3ccccc32)C1 (stereo not given)	PREPL inhibitor 43.3 | PREPL confirm 47.5
CCOC(=O)C1CCN(C(=O)COC(=O)c2c(C)c(CC)nc3ccccc23)CC1	none (no result: PME-1 inh, LYPLA2 inh, LYPLA1 counter, GSTO1 counter, Fam108B inh)
CCN(CC(=O)Nc1cccc(OC)c1)C(=O)c1cccc(S(=O)(=O)N2CCc3ccccc32)c1	none (no result: GSTO1 counter, Fam108B inh)
O=C(CNC(=O)c1ccccc1)NCC(c1ccco1)N1CCCC1 (stereo not given)	none (no result: PME-1 inh, LYPLA2 inh, LYPLA1 counter, GSTO1 counter, Fam108B inh)
Cc1ccc(NC(=O)c2ccc(=O)[nH]c2)cc1S(=O)(=O)N1CCCCCC1	none (no result: PME-1 inh, LYPLA2 inh, LYPLA1 counter, GSTO1 counter, Fam108B inh)
COc1ccc(C2CC(c3cccc(C)c3)n3nc(N)nc3N2)cc1 (stereo not given)	PREPL inhibitor 54.8 | PREPL confirm 58.7
CC(=O)c1cc(C#N)c(SCc2ccncc2)nc1C	none
Cn1cnc(S(=O)(=O)Nc2ccccc2N2CCOCC2)c1	none
COc1ccc(NC(=O)CSc2nc3c(c(-c4cccs4)c2C#N)CN(C)CC3)cc1OC	PREPL inhibitor 44.5 | PREPL confirm inactive
COc1cc(/C=C2/SC(=O)N(CC(=O)N3CCCC3)C2=O)ccc1Oc1ccc([N+](=O)[O-])cn1	none
CCn1c2ccccc2c2cc(/C=N/NC(=O)c3ccc(O)cc3)ccc21	none
CC(C)(C)[C@@H]1COC(=O)[C@H](Cc2ccc(F)cc2)C/C=C\C[C@@H](CC(=O)N(CCO)Cc2ccccc2)C(=O)N1	PREPL inhibitor 48.1 (no result: PME-1 inh, LYPLA2 inh, LYPLA1 counter, GSTO1 counter, Fam108B inh) | PREPL confirm 46.0
Brc1ccc(-n2cccc2/C=N/n2cnnc2)cc1	none
CC1CC(C)(C)CC2(C1)NC(=O)N(CC(=O)Nc1ccc3[nH]c(=O)[nH]c3c1)C2=O (stereo not given)	PREPL inhibitor 49.4 (no result: GSTO1 counter, Fam108B inh) | PREPL confirm inactive
COc1ccc(-c2cn(Cc3ccc(C(N)=O)cc3)c(CCN)n2)cc1	PREPL inhibitor 46 | PREPL confirm inactive
COc1ccc(N2CCN(C(=O)Cc3coc4cc(C)ccc34)CC2)cc1	none
Cc1cc2cc(CNC(=O)c3ccc(Br)o3)ccc2n1C	PREPL inhibitor 65.2 | PREPL confirm 65.6
CC(=O)Nc1ccc(C(=O)Cn2c3[n+](c4c(F)c(F)ccc42)CCCCC3)cc1	PREPL inhibitor 47.2 | PREPL confirm 56.3
Cc1nnc(NC(=O)CSc2ccc(-c3ccc(Cl)cc3)nn2)s1	none
CC(Sc1ncc(C(F)(F)F)cc1Cl)C(=O)NCC1CCCO1 (stereo not given)	none
Cc1cc(C)c2nc(N3C(=O)C(O)=C(C(=O)c4ccco4)C3c3ccco3)sc2c1 (stereo not given)	PREPL inhibitor 43.7 | PREPL confirm 53.0
COc1ccc(-c2cn3c(C)c(C(=O)N4CCc5ccccc5C4)sc3n2)cc1	PREPL inhibitor 50 | PREPL confirm inactive
O=C(CNC(=O)c1ccco1)NCC(c1ccco1)N1CCCCC1 (stereo not given)	PREPL inhibitor 73.2 (no result: GSTO1 counter, Fam108B inh) | PREPL confirm inactive
C=C[C@]1(C)C=C2CCC3[C@](C)(CCC[C@@]3(C)C(=O)O)C2CC1 (stereo not given in full)	none
